Records with an inconclusive call do not appear. Unmarked numbers belong to inactive results. Calls come from the whole dose curve; tested in HEK293 reporter line.
Experiment: qHTS for Inhibitors of the Functional Ribonucleoprotein Complex (vRNP) of Lassa (LASV) Arenavirus: Viability assay - alamar blue signal for LASV Primary Screen (AID 1347083)
Conditions: cell viability, alamar blue fluorescence (LASV minigenome counter-screen); series mostly up to 57.5 µM; activity change, negative = reduced viability: at the top concentration
% is set by controls: 0 for no effect and ±100 for the full control effect.
Note: nearly all actives have a fitted effect of over 80% in size.

Row | Compound | activity change, negative = reduced viability [%]
1 | C=C1[C@H]2C[C@H]3[C@H]4N5C[C@]6(C)CCC[C@]47[C@H]([C@H]2O)[C@]3(C[C@]5(O)[C@H]67)[C@@H]1O | -5.42
2 | C=C(C)[C@H]1CC=C(CO)CC1 | 5.48
3 | C/C=C1\CN2[C@H]3C[C@@]45c6ccccc6N(C)[C@H]4[C@@H]2CC1C3[C@H]5O (some centres undefined) | -3.14
4 | COc1ccc([C@@H]2[C@@H](O)[C@H](O)[C@@H](C)N2C)cc1OC | 2.73

Experiment: qHTS for Inhibitors of the Functional Ribonucleoprotein Complex (vRNP) of Lymphocytic Choriomeningitis Arenaviruses (LCMV): Viability assay - alamar blue signal for LCMV Primary Screen (AID 1347085)
Conditions: alamar blue viability counter-screen, LCMV vRNP screen cells; series mostly up to 57.5 µM; activity change, negative = lower viability: at the top concentration

Row | Compound | activity change, negative = lower viability
5 | CC1(C)CCC[C@]2(C)[C@H]3CCO[C@]3(C)CC[C@@H]12 | 17.8% [at 115 µM]
6 | O=C(NCCCCNCCCNC(=O)c1ccccc1)c1ccccc1 | -0.202%
7 | CCCCCc1ccco1 | -2.09%
8 | COc1cc(C)ccc1C(C)C | 0.732% [at 115 µM]
9 | CCN1C[C@]2(C)CCC(OC)[C@@]34C5C[C@@H]6CC[C@@](O)(C5C(=O)O6)[C@@H](C(O)C23)[C@@H]14 (some centres undefined) | 4.58%
10 | CC1(C)C[C@H](O)[C@@]23C[C@@H](OC2=O)[C@]2(C)C(=CCC4[C@@]5(C)CC[C@H](O)C(C)(C)C5CC[C@]42C)[C@@H]3C1 (some centres undefined) | 22.8%
11 | COc1ccc(-c2cc(=O)c3c(O)cc(OC4OC(COC5OC(C)C(O)C(O)C5O)C(O)C(O)C4O)cc3o2)cc1O (centres undefined) | 6.79%
12 | OCCN1C[C@H](O)[C@@H](O)[C@H](O)[C@@H]1CO | 1.63%
13 | COc1ccc(C(=O)OC2CC[C@@]3(C)C4CCC5[C@]6(O)C[C@H](O)[C@@]7(O)C(CN8CC(C)CCC8[C@@]7(C)O)[C@]6(O)C[C@@]53O[C@]24O)cc1OC (some centres undefined) | 8.55%
14 | C[C@@H]1CC(=O)[C@H]2CC(CO)=CCC[C@@H]2[C@@]1(C)CC/C(=C/CO)CO | 11.1%

— PubChem BioAssay (NCATS)
